Compounds with a hit are over-represented: about 4.2% of the library has one in this group of screens.
DAX1 StAR inh: DAX1 (NR0B1) inhibitors on StAR promoter, primary screen, cell-based, luminescence, SF-1 (NR5A1), full-length DAX-1; HEK293T StAR-luciferase reporter, SF-1/DAX-1 repression relief; inhibition, % at 6.8 µM; hit rate 1.1% among 370,000;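 active = inhibition above the mean over all tested compounds plus 3 SD, cut at about 3.6% in these data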;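 also: 0% = DAX-1 cells with DMSO and 100% = cells lacking DAX-1 with DMSO; higher inhibition means more luminescence from relief of DAX-1 repression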
ssDAF-12 act: S. stercoralis DAF-12 nuclear receptor activators, primary screen, cell-based, luminescence, HEK293, GRIP1 co-expression, lit1-tk-luc. Nuclear hormone receptor DAF-12 (Strongyloides stercoralis). HEK293 ssDAF-12/GRIP1 lit1-tk-luc reporter; % of 3 µM dafachronic acid response. activation, % at 6.8 µM. hit rate 1% among 370,000. AID 652126, 2013;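 active = activation above the mean over all tested compounds plus 3 SD, cut at about 0.9% in these data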;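 also: 0% = DMSO-only wells and 100% = 3 µM delta7-dafachronic acid wells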
hcDAF12 agonist: H. contortus DAF-12 nuclear receptor activators, primary screen, cell-based, luminescence, HEK293, lit1-tk-luc reporter. activation, % at 6.8 µM. HEK293 hcDAF-12 lit1-tk-luc reporter; 0% DMSO, 100% Δ7-dafachronic acid. hit rate 1.4% among 370,000. AID 652067, 2013;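 active = activation above the mean of all tested compounds plus 3 SD, cut at about 5.5% in these data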;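 also: 100% = response to 3 µM Δ7-dafachronic acid high control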
hgDAF-12 ag: H. glycines DAF-12 receptor agonists, primary screen, cell-based, luminescence, HEK293, GAL4 fusion, UAS-luciferase | HEK293 GAL4-hgDAF12 UAS-luciferase reporter, agonist luminescence; normalized to butyrate control | Nuclear hormone receptor DAF-12 (Heterodera glycines), GAL4 fusion | AID 687014, 2013 | activation, % at 6.8 µM | hit rate 1.8% among 370,000;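 active = activation above a cutoff set at the mean of all screened compounds plus 3 SD, cut at about 10% in these data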;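 also: 0% = DMSO wells and 100% = sodium butyrate wells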
SMARCA2 act: SMARCA2 (BRM) function activators, primary screen, cell-based, luminescence, high throughput | MG213 cells, MMTV-luciferase reporter, dexamethasone, overnight | hit rate 1% among 370,000 | activation, % at 9.1 µM | AID 652017, 2013; in the data active = activation above about 7.8%;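 also: 0% = vehicle wells and 100% = reference activator wells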
hgDAF12 ag: H. glycines DAF-12 receptor agonists, confirmation, cell-based, luminescence, HEK293, GAL4-LBD fusion. shares compounds with hgDAF-12 ag. HEK293 GAL4-hgDAF12 luciferase reporter, agonist mode; percent of butyrate response. activation, % at 6.8 µM. hit rate 80% among 3,300. AID 743050, 2013;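 active = mean activation over triplicate wells above the hit cutoff derived from the earlier primary screen, cut at about 11% in these data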;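 also: 0% = DMSO low control and 100% = 2 mM sodium butyrate high control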
LXRb DAF12 ctr: LXR agonists, Gal4 luciferase reporter, confirmation, counter-screen for hgDAF-12 agonist project, cell-based, luminescence, HEK293, H. glycines campaign; activation, % at 6.8 µM; shares compounds with hgDAF-12 ag; 24 h; AID 743051, 2013; 3,300 tested, under 10 active;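 active = mean activation of the triplicate above a set limit carried over from the primary screen, none filed active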
Target sequence (P55055 whole entry, looked up, the tested form may be a part): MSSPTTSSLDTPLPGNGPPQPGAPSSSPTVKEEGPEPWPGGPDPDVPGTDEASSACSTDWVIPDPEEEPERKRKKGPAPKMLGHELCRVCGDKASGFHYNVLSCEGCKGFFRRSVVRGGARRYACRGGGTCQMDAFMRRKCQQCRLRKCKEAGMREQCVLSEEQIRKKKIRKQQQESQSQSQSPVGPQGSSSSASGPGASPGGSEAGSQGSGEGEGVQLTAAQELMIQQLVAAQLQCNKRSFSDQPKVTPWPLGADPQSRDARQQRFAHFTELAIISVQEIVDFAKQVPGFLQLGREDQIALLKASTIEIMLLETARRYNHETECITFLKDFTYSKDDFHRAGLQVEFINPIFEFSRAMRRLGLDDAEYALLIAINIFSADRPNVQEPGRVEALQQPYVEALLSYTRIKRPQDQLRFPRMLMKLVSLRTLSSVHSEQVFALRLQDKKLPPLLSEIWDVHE
* hit, by the source's call; x = no result shown.

SMILES	DAX1 StAR inh	ssDAF-12 act	hcDAF12 agonist	hgDAF-12 ag	SMARCA2 act	hgDAF12 ag	LXRb DAF12 ctr
CCOc1ccc(N2C(=O)c3ccccc3C2O)cc1 (stereo unspecified)	3.8*	0	4	20*	4	9	0
C[C@H]1[C@@H](NC(=O)C2CCC2)CC[C@@]23CCCN2C(=O)CCC[C@@H]13	x	-2	0	2	x	x	x
CCn1cnc2sc(C(=O)Nc3ccccc3OC)c(C)c2c1=O	0	-1	-2	1	-2	x	x
N/C(=N\OC(=O)c1ccc(Br)o1)c1cccnc1	2	-2	1	14*	4	7	0
CCOC(=O)c1ccccc1NC1c2ccccc2C(=O)N1c1ccc(C)cn1 (stereo unspecified)	3	0	3	15*	2	6	0
CC(C)C(N)c1csc(NC(=O)Nc2cccc(Cl)c2)n1 (stereo unspecified)	-1	-2	-1	-4	-2	x	x
CC(=O)c1nn(-c2ccc(Cl)cc2)cc1C(=O)c1ccccc1	0	-2	-2	0	-3	x	x
O=C(/C=C/c1ccc(Br)cc1)NC(=O)c1ccccc1O	3	0	5	13*	3	12*	1
Cc1occc1C(=O)O/N=C(\N)c1ccccc1	3	0	5	14*	5	14*	1
Cc1nc(C(C)NC(=O)c2cc(COc3ccc(C)c(C)c3)on2)c(C)s1 (stereo unspecified)	1	0	2	13*	4	14*	1
COc1ccccc1C(=O)NCC(=O)Nc1ccc2c(c1)OCO2	0	-1	-2	-1	0	x	x
O=C(N/N=C/c1ccccn1)c1cc(-c2cccc3ccccc23)n[nH]1	1	-1	-1	14*	0	-1	0
Cc1ccc(-n2c(SCC(=O)c3ccc(O)c(O)c3)nnc2-c2ccccc2)cc1	-2	-1	-1	2	-6	x	x
CC(=O)c1ccc(NC(=O)/C(=C\c2ccco2)NC(=O)c2ccco2)cc1	0	-2	-2	1	-2	x	x
CN1C(=O)C[C@@](C#N)(C(=O)NCc2ccccc2)[C@H]1c1ccccc1	0	0	3	-1	-1	x	x
CCCC(=O)N=C1SC2CS(=O)(=O)CC2N1c1ccc(-c2nc3ccc(C)cc3s2)cc1 (stereo unspecified)	2	0	6.0*	18*	2	9	1
CCOC(=O)[C@@]12CN(C(=O)OC(C)(C)C)CC=C1N(Cc1ccc(OC)cc1)C(=O)[C@H]2CC(=O)NCc1cccc2ccccc12	0	-1	-3	-3	-3	x	x
Cc1ccc(NC(=O)c2cc3cccc([N+](=O)[O-])c3[nH]2)cc1	2	1.3*	4	13*	2	19*	1
O=C(CSc1ccc(Cl)cc1)Nc1ccc(N2CCN(c3ccccc3)CC2)c(F)c1	0	-1	-1	3	1	x	x
Cc1ccc(NC(=O)Nc2ccc3c(c2)[C@]2(CC(=O)N(CC(C)C)C2c2ccccc2)C(=O)N3C)cc1Cl (stereo partly specified)	-1	-1	-1	-4	-4	x	x
COc1ccc(/C=C/c2nc3ccccc3n2Cc2ccccc2OC)cc1	4.4*	0	5	16*	2	12*	1
Cn1cccc1/C=C1\CC(C(C)(C)C)C/C(=C\c2cccn2C)C1=O (stereo unspecified)	0	-1	-1	5	2	x	x
Cc1sc(NC(=O)c2ccccc2)c(C#N)c1-c1ccccc1	2	0	2	16*	3	12*	1
C=Cc1ccc(C(=O)N(Cc2ccc(F)cc2)C(C(=O)N(C)C2CCCC2)c2ccc(OC)c(OC)c2)cc1 (stereo unspecified)	-1	-2	-2	-2	-3	x	x
COC(=O)[C@]12C[C@H](CC(=O)N3CCN(C(=O)c4ccco4)CC3)C(=O)N(CCC3=CCCCC3)C1=C[C@H](C1CCCC1)O[C@@H]2C	0	-2	-1	1	-2	x	x
SMILES	DAX1 StAR inh	ssDAF-12 act	hcDAF12 agonist	hgDAF-12 ag	SMARCA2 act	hgDAF12 ag	LXRb DAF12 ctr
C/C(=N\NC(=O)c1cccs1)c1ccc2c(c1)OCO2	3	0	5	20*	4	8	0
O=C(C=C1SCCS1)/C=C/c1ccco1	3.7*	0	4	15*	8	14*	1
COc1ccc(-c2cc(C(=O)N=Nc3c(O)[nH]c4ccccc34)[nH]n2)cc1	1	-1	0	5	-2	x	x
COc1ccc(C=C(C(=O)c2ccccc2)C(=O)c2ccccc2)cc1	2	-1	1	14*	3	11*	0
COC(=O)C(C(=O)OC)[C@H]1C=C[C@@H](C(=O)NS(=O)(=O)c2ccc(C)cc2)N(C(C)=O)C1	0	-1	-1	-2	-2	x	x
CC[C@H](NC(=O)[C@@H](Cc1ccccc1)NC(=O)[C@H]1O[C@@H](n2ccc(=O)[nH]c2=O)[C@H](O)[C@@H]1O)c1ccccc1	1	-2	0	0	0	x	x
C[C@@H](c1ccccc1)N1C[C@@H](COCc2ccccc2)Oc2cc(N3CCC[C@H]3CO)ccc2S1(=O)=O	0	-2	-2	-1	-3	x	x
COc1ccc(CCNC(=O)c2ccc3c(c2)ncn3C2CCCCC2)cc1	-1	-1	-3	-1	0	x	x
COc1cccc(C(=O)Nc2nc(C)cs2)c1	2	0	2	15*	5	14*	1
Cc1cc(O)cc(=O)n1-c1ccc(OC(F)F)cc1	0	-1	-1	0	-3	x	x
C=CCN1[C@@H](C)[C@H](c2ccccc2)Oc2cccc(NCC(C)C)c2S1(=O)=O	0	0	-1	1	-4	x	x
COn1c(-c2ccc(Cl)cc2)nc2ncccc21	0	0	3	13*	8	11*	0
C[C@@H]1CN(S(=O)(=O)C(C)(C)C)[C@@H](CCO)/C1=C\CCO	0	-2	0	-2	-6	x	x
CCCC(=O)Nc1ccc(NC(=O)c2ccccn2)cn1	2	1.2*	3	13*	4	9	0
C=CCNc1ncnc2c1cnn2-c1cccc(C)c1	6.3*	-1	2	17*	3	16*	1
C/C(=N\Nc1nnc2c3ccccc3n(C)c2n1)c1ccc(C)o1	-1	-1	0	-1	-3	x	x
COc1ccc(/C=N/Nc2ccc([N+](=O)[O-])cc2)cc1O	2	0	3	17*	2	17*	1

Source: PubChem
